We go through 92 molecules from PubChem BioAssay AID1778 (Sanford-Burnham Center for Chemical Genomics, 2009).

Structures are written as SMILES. The campaign covered roughly 290,000 compounds. About 260 (0.09%) were called active. No stated cut-off is given here; in the data, active means inhibition above about 50%; inactive means the rest. This excerpt belongs to a sample that is enriched for actives. Potency and affinity values are given separately.

Sequence of Kappa-type opioid receptor (Homo sapiens) (P41145 whole entry, looked up): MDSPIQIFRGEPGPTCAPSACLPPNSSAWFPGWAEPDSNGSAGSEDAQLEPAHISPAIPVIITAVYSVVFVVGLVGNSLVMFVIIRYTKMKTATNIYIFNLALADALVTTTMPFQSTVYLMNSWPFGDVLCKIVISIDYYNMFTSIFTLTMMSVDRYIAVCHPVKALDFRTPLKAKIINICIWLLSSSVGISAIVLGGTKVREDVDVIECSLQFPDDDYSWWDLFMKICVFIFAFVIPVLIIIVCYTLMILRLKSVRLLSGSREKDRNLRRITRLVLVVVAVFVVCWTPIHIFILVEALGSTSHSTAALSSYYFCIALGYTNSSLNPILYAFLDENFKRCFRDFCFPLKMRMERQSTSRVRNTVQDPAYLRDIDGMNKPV

This assay concerns the target Kappa-type opioid receptor (Homo sapiens) (UniProt P41145). Kind of assay: kappa opioid receptor blockers – cell-based, luminescence, uHTS (AID 1778). The settings on record: KOR beta-arrestin recruitment, antagonist mode, stronger effect = higher value; at 10 µM unless noted. In general terms: Recruitment of arrestin is a read-out of receptor activation apart from second messengers.
For `O=C(CC1C(=O)NCCN1Cc1cccc(Oc2ccccc2)c1)NCCCn1cccn1` (configuration not stated), the inhibition (usually the relative decrease from the control value, in per cent) is -2.5% (inactive). Under `O=[N+]([O-])c1ccc2nc(-c3ccccc3)cc(-c3ccccc3)c2c1` stands 14.3% (inactive); under `CCOc1ccc(N=Nc2ccc(O)c3ncccc23)cc1`, 32% (inactive); under `Cc1cccnc1Nc1nc(-c2ccccc2)cs1`, 1.5% (inactive). Under `CC1CCN(CC(=O)Nc2ccccc2Sc2ccccc2)CC1` stands -8% (inactive); under `Cc1ccc(S(=O)(=O)N(Cc2cc3ccc(C)cc3[nH]c2=O)c2ccccc2)cc1`, 17.5% (inactive); under `c1cncc(-c2cn(C[C@H]3CC[C@@H]([C@@H]4CC[C@H](Cn5cc(-c6cccnc6)nn5)O4)O3)nn2)c1`, -10.8% [at 20 µM] (inactive). Under `COc1ccccc1N(CC(O)COc1ccccc1)S(=O)(=O)c1ccccc1` (configuration not stated) stands 25.7% (inactive); under `Oc1csc(Cc2nc(-c3ccc(Br)cc3)cs2)n1`, 8.7% (inactive). Take `O=C(CSc1nnc2c(Cl)cc(C(F)(F)F)cn12)N(Cc1ccccc1)Cc1ccccc1`: the inhibition was 1% (inactive).

`CCC(=O)NC1CC2CCCC(C1)N2Cc1ccc(C)cc1` (configuration not stated): the inhibition was 2.1% (inactive).

As to `COc1ccc(C(=O)Nc2ccccc2C(=O)N/N=C/c2ccncc2)cc1OC`, the inhibition is -18.4% (inactive). Under `C/C(=N\NC(=O)c1cccc(Br)c1)c1cccnc1` stands -7.4% (inactive); under `CN(C)c1cc(Nc2ccc(O)cc2)c([N+](=O)[O-])c2nonc12`, 40.9% (inactive). Turning to `O=C(CCN1C(=O)S/C(=C/c2ccc(Cl)cc2)C1=O)N1CCOCC1`, the inhibition was 36.7% (inactive). The figure for `COc1ccccc1NC(=O)c1cc2c(CO)cnc(C)c2oc1=Nc1cccc(C(N)=O)c1` is 21.7% (inactive); for `CN(C)c1ccc(P(=O)(Nc2cccc(C(F)(F)F)c2)N2CCOCC2)c(NC(=O)c2cccs2)c1` (configuration not stated) it is 41.3% (inactive); for `CCCOc1ccc(C(=O)NNC(=S)NC(C)=O)cc1` it is 19.1% (inactive).

Turning to `N=C1S/C(=C\c2ccco2)C(=O)N1c1ccc2c(c1)OCO2`, the inhibition was -11.9% [at 20 µM] (inactive).

As to `O=C(CC1C(=O)NCCN1Cc1ccccc1C(F)(F)F)NCCc1ccccn1` (configuration not stated), the inhibition is -9.9% [at 20 µM] (inactive). Under `O=C(C(Sc1ccccc1)c1ccc(Br)cc1)N1CCOCC1` (configuration not stated) stands 20.5% (inactive).

Turning to `O=C(NC(NC(=S)Nc1cccc(C(=O)O)c1)C(Cl)(Cl)Cl)OCc1ccccc1` (configuration not stated), the inhibition was 3.3% (inactive).

As for `Cc1c(N2C(=O)/C(=C/c3ccccc3)SC2=S)c(=O)n(-c2ccccc2)n1C`, the inhibition is -9.4% (inactive).

As for `Cc1ccc(-c2nnn(CC(=O)N(c3ccccc3)C(C(=O)NC3CCCC3)c3ccncc3)n2)o1` (configuration not stated), the inhibition is 5.7% (inactive). Under `Cc1ccc(NC(=O)c2cc(N3C(=O)CCC3=O)ccc2N2CCOCC2)cc1` stands -2.1% [at 20 µM] (inactive); under `O=C(Nc1ccccc1)c1ccc(Nc2c([N+](=O)[O-])cc([N+](=O)[O-])c3ccccc23)cc1`, 20.1% (inactive). Under `COc1ccc(C(=O)CSc2ncn[nH]2)cc1OC` stands 16.2% (inactive); under `CCCN(CCC)S(=O)(=O)c1ccc(C(=O)Nc2nnc(-c3cc(OC)cc(OC)c3)o2)cc1`, -91.7% (inactive). On to `O=C(N/N=C/c1ccccn1)c1ccc(NC(=O)c2cccc([N+](=O)[O-])c2)cc1`, for which the inhibition is -28.7% (inactive). Regarding `COc1ccc(OC)c(NC(=O)c2cc3sccc3n2C)c1`, the inhibition was 9.4% (inactive). Consider `CC1=C(C#N)C(NC(=O)c2ccco2)(C(F)(F)F)C(=O)N1` (configuration not stated), for which the inhibition is 9.4% (inactive). Take `Oc1ccc2ccccc2c1N=Nc1ccccc1F`: the inhibition is 37.6% (inactive). The figure for `COc1ccc(C(c2nnnn2C2CCCC2)N2CCC(C)CC2)cc1` (configuration not stated) is -3% (inactive); for `O=S(=O)(NCCc1ccccc1)c1ccc(-n2cnnn2)cc1` it is -7.2% (inactive). The figure for `CC(NCCC(c1ccccc1)c1ccccc1)c1ccccc1` (configuration not stated) is -18.9% (inactive); for `COc1ccccc1N1CCN(C(=O)c2cnn3cccnc23)CC1` it is 24.4% (inactive).

Turning to `Cc1sc2nc(C3CC3)nc(N3CCN(C(=O)c4ccccc4F)CC3)c2c1C`, the inhibition was 4.1% (inactive). As for `CC(C)(C)c1ccc(OCc2cnc(Cl)s2)cc1`, the inhibition was -46.2% [at 20 µM] (inactive). Under `NS(=O)(=O)c1ccc(Nc2ccc([N+](=O)[O-])c3nonc23)cc1` stands -10.8% (inactive). Under `O=C(NC1CC2CCCC(C1)N2Cc1ccc(F)cc1)c1ccc(F)cc1` (configuration not stated) stands 13.6% [at 20 µM] (inactive); under `Oc1c(C(c2cccs2)N2CCN(c3ccccc3)CC2)ccc2cccnc12` (configuration not stated), 2.5% (inactive).

Take `Oc1c(C=Nc2cccnc2)sc2ccccc12`: the inhibition is -24.2% (inactive).

On to `C#CCOCCOCCOCCNc1nc(N2CCN(C(=O)C(Cc3ccc(O)cc3)n3cc(C(N)CC(C)C)nn3)CC2)nc(N2CCN(C(=O)C(Cc3cc4ccccc4[nH]3)n3cc(C(N)Cc4ccc(O)cc4)nn3)CC2)n1` (configuration not stated), for which the inhibition was 12% (inactive). The figure for `CCCSc1cc(NCCOC(C)=O)c([N+](=O)[O-])c2nonc12` is -12.8% (inactive); for `Cc1ccccc1Cn1c(=O)n(-c2ccccc2)c(=O)c2ccc(C(=O)NCc3ccco3)cc21` it is 20.6% (inactive). The figure for `O=[N+]([O-])c1ccc(Nc2ccccc2)c2nonc12` is 7.5% (inactive); for `CN(CC(=O)NCCc1ccccc1)S(=O)(=O)c1cccc2nsnc12` it is -1.3% (inactive); for `O=C(/C=C/c1ccc([N+](=O)[O-])cc1)Oc1ccc(/C=N/NC(=O)c2ccncc2)cc1` it is -27.5% (inactive). Turning to `O=C(NC1CC2CCCC(C1)N2Cc1ccccc1)c1cccc(Cl)c1` (configuration not stated), the inhibition is 13.7% [at 20 µM] (inactive).

For `Cc1[nH]nc2c1C(c1ccccc1F)CC(=O)N2` (configuration not stated), the inhibition was -21.3% (inactive). Under `CN(C)S(=O)(=O)c1cccc(C(=O)Nc2cc(Cl)ccc2O)c1` stands -1.5% (inactive). On to `CCC1CCC(C(=O)NC(C(=O)NCCc2ccc(S(N)(=O)=O)cc2)C(C)C)CC1` (configuration not stated), for which the inhibition is -31% (inactive). The figure for `Cc1c(Nc2cc(N3CCOCC3)c3nonc3c2[N+](=O)[O-])c(=O)n(-c2ccccc2)n1C` is 25.4% (inactive). The figure for `COc1ccc(C(=O)/C=C/C(=O)N(CC(=O)NC2CCCCC2)Cc2ccccc2OC)c(O)c1` is 56.3% (active); for `CC1(C)CC(=O)C(/C=N/c2ccccn2)=C(O)C1` it is 40.5% (inactive).

Take `C/C(=N\Nc1ncc(Cl)cc1Cl)c1ccc(C#N)cc1`: the inhibition was -10% (inactive). Under `CCCc1nc2sc3c(=O)[nH]cnc3c2c2c1CCCC2` stands -21.3% (inactive); under `C/C(=N\S(=O)(=O)c1ccc(C)cc1)NC(=S)Nc1ccc(C)cc1`, -12% (inactive). The figure for `N=C1S/C(=C\c2ccco2)C(=O)N1c1nccs1` is 71% (active); for `Cc1ccc(NC(=O)c2cc(N3C(=O)C=CC3=O)ccc2N2CCOCC2)cc1Cl` it is -45.3% (inactive). Under `CCN(CC)C(=O)Oc1ccc(Cl)c2cccnc12` stands 16.1% [at 20 µM] (inactive).

Take `Cc1sc2nc(-c3ccccn3)[nH]c(=O)c2c1-c1ccccc1`: the inhibition was 49.2% (inactive). The figure for `Cc1ccccc1N(C(=O)c1snc(C(N)=O)c1N)C(C(=O)NCc1ccccc1)c1ccc(O)cc1` (configuration not stated) is -9.4% (inactive). The figure for `O=C(NC(NC(=S)Nc1cccc(Cl)c1)C(Cl)(Cl)Cl)OCc1ccccc1` (configuration not stated) is 5.1% (inactive). Take `CCOC(=O)N1CCC(N2CCN(c3cc(C)ccc3C)CC2)CC1`: the inhibition is 11.6% (inactive). The figure for `CC(C)N(C(=O)COC(=O)c1ccccc1C(=O)c1ccc(Cl)c([N+](=O)[O-])c1)C(C)C` is 24.3% (inactive); for `Oc1ccc(CN2CCCCC2)c2cccnc12` it is -7.4% (inactive). The figure for `CCCCCC(=O)N/N=C(\C)c1ccccn1` is 10.5% (inactive); for `CC(=O)c1c(C)nn(CCC(=O)O)c1C` it is 18.3% (inactive). The figure for `COc1cc(NS(=O)(=O)c2cn(C)cn2)cc(OC)c1` is -11.4% (inactive); for `Oc1[nH]c2ccccc2c1C=Nc1ccc2c(c1)OCCO2` it is 0.8% (inactive); for `Cc1cccc(C)c1NC(=O)C(c1cccs1)N(Cc1ccco1)C(=O)Cn1nnc2ccccc21` (configuration not stated) it is 53.4% (active).

For the molecule `COCC1CCN(C(=O)c2cc(COc3ccc(-n4cncn4)cc3)on2)C1` (configuration not stated), the inhibition is -15.5% (inactive).

`CCOC(=O)c1ccc(N/N=C/c2cc(Br)cc([N+](=O)[O-])c2O)cc1`: the inhibition was 60.8% [at 20 µM] (active). For the molecule `CCOC(=O)c1c(C)[nH]c(C)c1C(=O)CSc1nc2ccccc2c(=O)n1-c1ccc(Cl)cc1`, the inhibition is -15.4% (inactive). For the molecule `C=CCN1C(=O)C(CC(=O)O)SC1=Nc1ccc(C(=O)O)cc1` (configuration not stated), the inhibition was 5.3% (inactive). The figure for `CCCCN(CCCNC(=O)C1CCN(S(=O)(=O)N2CCOCC2)CC1)Cc1ccccc1` is 28.7% (inactive). The figure for `Cc1cc(C)nc(-n2nc(C)cc2Nc2ccccc2)n1` is -25% (inactive). The figure for `Cc1ccc(C(=O)N[C@@H](C)CN2C3=NC[C@H](C(C)C)N3C[C@H]2Cc2ccc(O)cc2)cc1Br` is 19.2% (inactive).

Regarding `Oc1c(/C=N/c2ccccn2)sc2ccccc12`, the inhibition was -1.9% (inactive). The figure for `COc1cccc(C(=O)Nc2nnc(-c3cccs3)o2)c1` is -17.8% (inactive); for `COc1cc2c(c(OC)c1OC)-c1c(cc3c(c1OC)OCO3)[C@@H](OC(C)=O)[C@H](C)[C@H](C)C2` it is 20.4% (inactive); for `Cc1ccc(C(=O)N[C@@H](C)CN2C3=NC[C@H](C)N3C[C@H]2Cc2ccc(O)cc2)cc1Br` it is 45.3% (inactive). The figure for `CC1(C)CC(=O)C(/C=N/c2ncccc2C(=O)O)=C(O)C1` is -24.7% (inactive); for `Cc1cccc(N(C(=O)c2snc(C(N)=O)c2N)C(C(=O)NC2CCCC2)c2ccncc2)c1` (configuration not stated) it is 12.2% (inactive); for `CC(C)C(C(=O)NC(C)(C)C)N1C(=O)c2ccccc2C1=O` (configuration not stated) it is -6.7% (inactive). The figure for `COc1cc(OC)cc(C(=O)NCC(=O)OCc2cc(=O)oc3cc(OC)ccc23)c1` is 9.7% (inactive); for `Cc1nc(Cl)c(C(=O)NCc2ccccc2)c(C)c1Cl` it is 7.6% (inactive). On to `COc1cc(/C=C2\SC(=S)N(NC(=O)c3ccc(O)cc3)C2=O)ccc1O`, for which the inhibition was 47.2% (inactive).

On to `Cc1ccc(N=Nc2ccc(O)c3ncccc23)cc1C`, for which the inhibition is 60.3% (active). Consider `CCn1c(SCC(=O)Nc2nc3c(s2)CCCC3)nc2c1c(=O)n(C)c(=O)n2C`, for which the inhibition was -6.8% (inactive). Under `N=C1SC(c2ccccc2)C(=O)N1c1ncc(Cc2ccccc2Cl)s1` (configuration not stated) stands 26.7% (inactive).
